From PubChem BioAssay (EPA / NIEHS) come the findings set out here.

In experiment [1] the target is Estrogen-related receptor gamma (Homo sapiens) (UniProt P62508). Briefly: ATG_ERRg_TRANS: Attagene TRANS-FACTORIAL HepG2 Assay for human Estrogen-Related Receptor gamma (ERRg) (AID 2282977; active = hit-call score of the fitted dose curve at least 0.9, where 1 is the maximum;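 note: hits increase reporter signal over DMSO so potencies reflect activators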). Conditions: HepG2 Attagene TRANS reporter, ERRg transactivation. Put shortly: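 Induction of reporter transcripts through a chimeric NR-Gal4 protein is quantified in transfected human HepG2 liver cells after 24 h chemical exposure, using RT-PCR with capillary electrophoresis detection and DMSO as baseline.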

Experiment [2] has as its target Glucocorticoid receptor (Homo sapiens) (UniProt P04150). Briefly: ATG_GR_TRANS: Attagene TRANS-FACTORIAL HepG2 Assay for human Glucocorticoid Receptor (GR) (AID 2282978; active = hit-call score of the fitted dose curve at least 0.9, where 1 is the maximum;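 note: activators score as hits since higher reporter transcript over DMSO is fitted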). The following applies: HepG2 Attagene TRANS GR reporter, mRNA transcription. Put shortly:
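HepG2 cells transiently transfected with multiplexed reporter units in which chimeric NR-GAL4 proteins drive GAL4-UAS reporters; 24 h compound exposure. Reporter mRNA measured by RT-PCR, 6-FAM labelling, HpaI digestion and capillary electrophoresis; gain-of-signal fitted versus DMSO.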

The target of experiment [3] is Bile acid receptor (Homo sapiens) (UniProt Q96RI1). Briefly: ATG_FXR_TRANS: Attagene TRANS-FACTORIAL HepG2 Assay for Farnesoid X Receptor (FXR) (AID 2282979; active = hit-call score of the fitted dose curve at least 0.9, where 1 is the maximum;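 note: hits raise reporter mRNA above DMSO so AC50 marks FXR activation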). The following applies: HepG2 Attagene TRANS FXR-GAL4 reporter transcription. Put shortly:
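HepG2 cells were transiently transfected with GAL4-UAS reporters driven by chimeric NR-Gal4 proteins and dosed for 24 h. Reporter mRNA was quantified by RT-PCR, fluorescent labelling, HpaI digestion and capillary electrophoresis, with gain of signal scored versus DMSO.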

Experiment [4] addresses Oxysterols receptor LXR-alpha (Homo sapiens) (UniProt Q13133). Briefly: ATG_LXRa_TRANS: Attagene TRANS-FACTORIAL HepG2 Assay for human Liver X Receptor alpha (LXRa) (AID 2282980; active = hit-call score of the fitted dose curve at least 0.9, where 1 is the maximum). The following applies: HepG2 Attagene TRANS reporter, LXRa transactivation. Put shortly:
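HepG2 cells transiently transfected with GAL4-UAS reporter units for chimeric NR-Gal4 proteins, exposed to chemicals for 24 h. Reporter mRNA quantified by RT-PCR and capillary electrophoresis; gain of signal fitted relative to DMSO.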

The target of experiment [5] is Oxysterols receptor LXR-beta (Homo sapiens) (UniProt P55055). Briefly: ATG_LXRb_TRANS: Attagene TRANS-FACTORIAL HepG2 Assay for human Liver X Receptor beta (LXRb) (AID 2282981; active = hit-call score of the fitted dose curve at least 0.9, where 1 is the maximum). The following applies: HepG2 Attagene TRANS GAL4-LXRb reporter, mRNA. In outline: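 Measures induction of a Gal4-driven reporter transcript in HepG2 cells expressing an exogenous LXRb-Gal4 fusion. Cells are exposed to compound for 24 h before RNA isolation and RT-PCR with capillary electrophoresis detection.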

The target in experiment [6] is Hepatocyte nuclear factor 4-alpha (Homo sapiens) (UniProt P41235). Briefly: ATG_HNF4a_TRANS: Attagene TRANS-FACTORIAL HepG2 Assay for human Hepatocyte Nuclear Factor 4 alpha (HNF4a) (AID 2282982; active = hit-call score of the fitted dose curve at least 0.9, where 1 is the maximum). The following applies: HepG2 HNF4a transactivation reporter, mRNA readout. Put shortly: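 In this trans-factorial format, a chimeric HNF4a-GAL4 fusion drives a GAL4-UAS reporter in transfected HepG2 liver cells. After 24 h treatment, reporter mRNA induction is measured by RT-PCR with capillary electrophoresis, relative to DMSO.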

Experiment [7] is described as follows: ATG_M_06_TRANS: Attagene TRANS-FACTORIAL HepG2 Assay for M06 Transcription Factor (Internal Marker) (AID 2282983; active = hit-call score of the fitted dose curve at least 0.9, where 1 is the maximum). The following applies: HepG2 Attagene TRANS M06 internal marker reporter. In outline: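 mRNA levels of a reporter transcript, quantified as FAM fluorescence on capillary electrophoresis, served as readout. HepG2 cells expressing exogenous GAL4-chimera reporter constructs were exposed for 24 h. Gain of signal over DMSO was evaluated.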

Experiment [8] in a line: ATG_M_32_TRANS: Attagene TRANS-FACTORIAL HepG2 Assay for M32 Transcription Factor (Internal Marker) (AID 2282984; active = hit-call score of the fitted dose curve at least 0.9, where 1 is the maximum). Conditions: HepG2 Attagene TRANS M32 internal marker reporter. Put shortly:
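After 24 h dosing of transfected HepG2 cells, total RNA was reverse-transcribed, reporter sequences PCR-amplified, 6-FAM labelled by primer extension and HpaI-digested before capillary electrophoresis. Signal increase over DMSO was fitted.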

The target in experiment [9] is Nuclear receptor subfamily 4 group A member 2 (Homo sapiens) (UniProt P43354). Briefly: ATG_NURR1_TRANS: Attagene TRANS-FACTORIAL HepG2 Assay for human Nuclear Receptor Related Protein 1 (NURR1) (AID 2282985; active = hit-call score of the fitted dose curve at least 0.9, where 1 is the maximum). Conditions: HepG2 Attagene TRANS reporter, mRNA readout. Put shortly: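 Chimeric NR-Gal4 fusion activity measured in HepG2 after 24 h treatment. Reporter transcripts detected by RT-PCR and capillary electrophoresis fluorescence; positive-direction curve fitting against DMSO.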

The target in experiment [10] is Transcriptional activator Myb (Homo sapiens) (UniProt P10242). Briefly: ATG_Myb_CIS: Attagene CIS-FACTORIAL HepG2 Assay for human Myeloblastosis (Myb) Proto-Oncogene Transcription Factor (AID 2282986). The following applies: HepG2 Attagene CIS-FACTORIAL Myb reporter transcription; actives raise or lower the signal. Put shortly: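 HepG2 cells were transiently transfected with cis-regulated multiple reporter transcription units reflecting endogenous Myb activity, then exposed to compound for 24 hours. Reporter mRNA was measured by RT-PCR with capillary electrophoresis; bidirectional fitting versus DMSO baseline.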

In experiment [11] the target is Nuclear respiratory factor 1 (Homo sapiens) (UniProt Q16656). Briefly: ATG_NRF1_CIS: Attagene CIS-FACTORIAL HepG2 Assay for human Nuclear Respiratory Factor 1 (NRF1) Orphan Gene (AID 2282987). Conditions: HepG2 NRF1 cis-element reporter, Attagene multiplex; actives raise or lower the signal. Put shortly: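 HepG2 cells transiently transfected with multiple reporter transcription units under cis-regulatory promoter control, so endogenous transcription-factor activity is read. After 24 h compound exposure, reporter mRNA quantified by RT-PCR, fluorescent labelling, HpaI digestion and capillary electrophoresis; bidirectional fitting versus DMSO.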

The nature of experiment [12]: ATG_NFI_CIS: Attagene CIS-FACTORIAL HepG2 Assay for human Nuclear Factor I (NFI) (AID 2282989). Conditions: HepG2 cis-regulatory reporter, NFI response element transcription; actives raise or lower the signal. Put shortly: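 HepG2 cells transiently transfected with cis-element-driven multiplexed reporter transcription units, dosed for 24 h. Reporter mRNA quantified by RT-PCR, fluorescent labelling, HpaI digestion and capillary electrophoresis; bidirectional fit versus DMSO baseline.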

Experiment [13] in a line: ATG_NRF2_ARE_CIS: Attagene CIS-FACTORIAL HepG2 Assay for human Nuclear Factor Erythroid 2 Related Factor 2 (NFR2) response to Antioxidant Response Elements (ARE) (AID 2282992). The following applies: HepG2 Attagene ARE/NRF2 reporter, transcription factor activity; actives raise or lower the signal. In outline: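 Readout: reporter mRNA quantified by RT-PCR plus FAM-labelled primer extension, HpaI digestion and capillary electrophoresis, 24 h after dosing transfected HepG2 cells. Gain or loss of signal is fitted bidirectionally against DMSO baseline.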

Experiment [14] is described as follows: ATG_Oct_MLP_CIS: Attagene CIS-FACTORIAL HepG2 Assay for human Octamer-Binding Transcription Factor (Oct) (AID 2282993). The following applies: HepG2 Attagene cis-factorial Oct reporter, mRNA; actives raise or lower the signal. Put shortly: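 HepG2 cells transiently transfected with cis-promoter-driven multiplexed reporter transcription units, dosed for 24 h. Reporter mRNA quantified by RT-PCR, fluorescent labelling, HpaI digestion and capillary electrophoresis; bidirectional fits versus DMSO baseline.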

Experiment [15] addresses Cellular tumor antigen p53 (Homo sapiens) (UniProt P04637). Briefly: ATG_p53_CIS: Attagene CIS-FACTORIAL HepG2 Assay for human p53 Transcription Factor (AID 2282994). The following applies: HepG2 p53 cis-element reporter, Attagene mRNA; actives raise or lower the signal. Put shortly:
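Read-out: reporter mRNA by RT-PCR plus capillary electrophoresis with fluorescence detection. Human HepG2 liver cells carried transfected multi-reporter cis-element constructs, dosed 24 h. Gain or loss of signal fitted bidirectionally against DMSO control.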

Experiment [16] can be described thus: BSK_3C_TissueFactor: BioMAP Diversity Plus: 3C Assay for Tissue Factor Biomarker Activity (AID 2282997). The following applies: BioMAP 3C HUVEC, tissue factor biomarker readout; actives raise or lower the signal. In outline:
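Tissue Factor measured by ELISA, 24 h after treatment of primary HUVEC in the BioMAP 3C setting.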

A short description of experiment [17]: BSK_3C_uPAR: BioMAP Diversity Plus: 3C Assay for Urokinase-type plasminogen activator receptor (uPAR) Biomarker Activity (AID 2282998). The following applies: BioMAP 3C HUVEC, uPAR biomarker ELISA; actives raise or lower the signal. In outline: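 Human umbilical vein endothelial primary cells were exposed to test chemical for 24 h. Cell-surface uPAR was then quantified by ELISA, and responses were fitted bidirectionally against DMSO as negative control and baseline.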
(In general: An ELISA detects its analyte on a solid surface through an enzyme-linked reagent.)

Experiment [18] in a line: BSK_3C_VCAM1: BioMAP Diversity Plus: 3C Assay for Vascular cell adhesion molecule 1 (VCAM1) Biomarker Activity (AID 2282999). Conditions: BioMAP 3C HUVEC, VCAM1 ELISA, cytokine-stimulated; actives raise or lower the signal. In outline: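 Vascular primary endothelium (human umbilical vein) was exposed to chemicals and assayed 24 h later. VCAM-1 levels came from ELISA, with DMSO serving as baseline for bidirectional fitting.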

The nature of experiment [19]: ATG_GAL4_TRANS: Attagene TRANS-FACTORIAL HepG2 Assay for GAL4 (Internal Marker) (AID 2282976; active = hit-call score of the fitted dose curve at least 0.9, where 1 is the maximum). Conditions: HepG2 Attagene TRANS GAL4 internal marker reporter. In outline: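 Background-control readout: GAL4-UAS reporter transcript in transiently transfected HepG2 cells after 24 h compound exposure. Measured by RT-PCR, 6-FAM primer extension, HpaI digest and capillary electrophoresis; gain-of-signal fit versus DMSO.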

The target in experiment [20] is Myc proto-oncogene protein (Homo sapiens) (UniProt P01106). Briefly: ATG_Myc_CIS: Attagene CIS-FACTORIAL HepG2 Assay for human Myelocytomatosis (Myc) Proto-Oncogene Transcription Factor (AID 2282990). Conditions: HepG2, Attagene cis-reporter transcription factor activity; actives raise or lower the signal. Put shortly:
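Multiplexed cis-reporter transcription in HepG2 cells after 24 h chemical treatment. Reporter mRNA measured by RT-PCR and capillary electrophoresis fluorescence; activity fitted bidirectionally against DMSO control.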

Several values for one entry are separate records, joined by “and”; a condition that tells them apart may be missing. Equal entries are not always repeated. Inconclusive results are not listed. A structure can be active in one record and inactive in another. Activity calls are given as the source filed them. Rule for the calls, unless noted: active = hit-call score of the fitted dose curve at least 0.9, where 1 is the maximum; inactive = score below 0.9.

Chain of Estrogen-related receptor gamma (Homo sapiens) (P62508 whole entry, looked up, the tested form may be a part): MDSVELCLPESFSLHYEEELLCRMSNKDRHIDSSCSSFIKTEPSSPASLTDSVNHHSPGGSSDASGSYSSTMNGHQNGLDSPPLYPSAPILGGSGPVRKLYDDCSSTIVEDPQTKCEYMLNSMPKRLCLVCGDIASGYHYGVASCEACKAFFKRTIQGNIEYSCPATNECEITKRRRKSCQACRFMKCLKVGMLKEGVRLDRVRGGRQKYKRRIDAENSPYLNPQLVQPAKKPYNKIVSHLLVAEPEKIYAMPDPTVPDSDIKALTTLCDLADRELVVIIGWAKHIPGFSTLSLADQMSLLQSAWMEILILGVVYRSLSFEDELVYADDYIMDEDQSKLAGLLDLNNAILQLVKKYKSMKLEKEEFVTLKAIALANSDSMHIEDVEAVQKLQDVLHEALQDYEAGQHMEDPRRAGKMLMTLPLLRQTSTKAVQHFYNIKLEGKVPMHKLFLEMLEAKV
Chain of Glucocorticoid receptor (Homo sapiens) (P04150 whole entry, looked up, the tested form may be a part): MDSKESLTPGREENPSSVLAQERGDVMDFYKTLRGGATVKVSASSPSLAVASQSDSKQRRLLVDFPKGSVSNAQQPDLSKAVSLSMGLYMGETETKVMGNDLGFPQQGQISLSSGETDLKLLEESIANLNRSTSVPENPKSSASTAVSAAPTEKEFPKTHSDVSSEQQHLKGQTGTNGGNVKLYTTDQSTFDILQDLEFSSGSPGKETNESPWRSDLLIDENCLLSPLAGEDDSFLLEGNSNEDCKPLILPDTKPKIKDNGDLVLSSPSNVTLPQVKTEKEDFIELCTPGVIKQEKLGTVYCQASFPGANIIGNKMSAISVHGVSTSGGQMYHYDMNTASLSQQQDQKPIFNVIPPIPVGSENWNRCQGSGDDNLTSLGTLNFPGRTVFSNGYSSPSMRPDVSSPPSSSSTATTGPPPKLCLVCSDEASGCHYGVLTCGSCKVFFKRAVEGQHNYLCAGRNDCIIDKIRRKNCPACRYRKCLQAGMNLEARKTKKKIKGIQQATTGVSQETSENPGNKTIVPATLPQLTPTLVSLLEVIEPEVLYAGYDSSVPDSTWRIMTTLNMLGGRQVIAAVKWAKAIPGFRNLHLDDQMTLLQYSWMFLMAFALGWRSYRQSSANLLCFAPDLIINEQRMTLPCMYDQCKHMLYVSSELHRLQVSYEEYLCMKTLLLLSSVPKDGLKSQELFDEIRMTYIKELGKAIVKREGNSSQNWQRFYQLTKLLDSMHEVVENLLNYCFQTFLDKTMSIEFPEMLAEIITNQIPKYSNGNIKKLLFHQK
Chain of Oxysterols receptor LXR-beta (Homo sapiens) (P55055 whole entry, looked up, the tested form may be a part): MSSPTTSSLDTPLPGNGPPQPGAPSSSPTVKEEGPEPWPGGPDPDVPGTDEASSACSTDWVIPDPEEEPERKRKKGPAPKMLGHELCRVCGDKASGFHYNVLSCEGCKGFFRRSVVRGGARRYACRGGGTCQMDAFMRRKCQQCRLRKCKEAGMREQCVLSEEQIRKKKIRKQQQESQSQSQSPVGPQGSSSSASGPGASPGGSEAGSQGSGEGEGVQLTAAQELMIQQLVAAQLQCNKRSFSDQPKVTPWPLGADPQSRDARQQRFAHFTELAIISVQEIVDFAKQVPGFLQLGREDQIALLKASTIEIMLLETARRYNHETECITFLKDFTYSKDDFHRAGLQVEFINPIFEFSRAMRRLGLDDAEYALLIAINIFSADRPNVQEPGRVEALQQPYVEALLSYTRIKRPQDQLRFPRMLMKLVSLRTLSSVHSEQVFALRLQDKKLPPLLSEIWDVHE
Chain of Cellular tumor antigen p53 (Homo sapiens) (P04637 whole entry, looked up): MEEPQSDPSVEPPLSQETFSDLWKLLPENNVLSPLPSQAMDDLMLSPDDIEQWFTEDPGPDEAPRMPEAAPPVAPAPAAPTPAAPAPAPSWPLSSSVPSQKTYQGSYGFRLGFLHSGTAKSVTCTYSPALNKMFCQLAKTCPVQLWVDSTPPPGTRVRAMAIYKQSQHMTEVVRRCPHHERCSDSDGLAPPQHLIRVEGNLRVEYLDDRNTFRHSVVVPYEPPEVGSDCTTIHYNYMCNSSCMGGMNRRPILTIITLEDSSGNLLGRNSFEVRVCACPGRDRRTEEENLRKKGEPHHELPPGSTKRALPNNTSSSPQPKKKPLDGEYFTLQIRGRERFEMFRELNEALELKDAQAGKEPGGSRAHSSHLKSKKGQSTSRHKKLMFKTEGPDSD
Chain of Nuclear receptor subfamily 4 group A member 2 (Homo sapiens) (P43354 whole entry, looked up, the tested form may be a part): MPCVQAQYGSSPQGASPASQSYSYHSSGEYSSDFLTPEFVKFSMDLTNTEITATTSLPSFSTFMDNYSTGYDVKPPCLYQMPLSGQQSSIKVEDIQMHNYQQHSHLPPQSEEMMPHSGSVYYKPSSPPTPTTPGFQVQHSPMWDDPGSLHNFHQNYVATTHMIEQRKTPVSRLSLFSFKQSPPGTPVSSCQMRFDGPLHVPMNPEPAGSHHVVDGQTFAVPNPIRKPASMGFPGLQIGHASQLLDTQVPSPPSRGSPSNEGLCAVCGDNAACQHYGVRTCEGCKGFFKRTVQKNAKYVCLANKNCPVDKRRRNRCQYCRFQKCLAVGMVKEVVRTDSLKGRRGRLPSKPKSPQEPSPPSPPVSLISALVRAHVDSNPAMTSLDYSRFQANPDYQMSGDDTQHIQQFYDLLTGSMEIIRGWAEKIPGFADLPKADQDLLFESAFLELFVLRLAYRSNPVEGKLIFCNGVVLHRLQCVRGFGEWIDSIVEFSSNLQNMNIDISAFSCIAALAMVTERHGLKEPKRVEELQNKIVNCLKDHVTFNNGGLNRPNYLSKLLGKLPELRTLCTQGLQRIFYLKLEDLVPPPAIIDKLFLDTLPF
Chain of Transcriptional activator Myb (Homo sapiens) (P10242 whole entry, looked up): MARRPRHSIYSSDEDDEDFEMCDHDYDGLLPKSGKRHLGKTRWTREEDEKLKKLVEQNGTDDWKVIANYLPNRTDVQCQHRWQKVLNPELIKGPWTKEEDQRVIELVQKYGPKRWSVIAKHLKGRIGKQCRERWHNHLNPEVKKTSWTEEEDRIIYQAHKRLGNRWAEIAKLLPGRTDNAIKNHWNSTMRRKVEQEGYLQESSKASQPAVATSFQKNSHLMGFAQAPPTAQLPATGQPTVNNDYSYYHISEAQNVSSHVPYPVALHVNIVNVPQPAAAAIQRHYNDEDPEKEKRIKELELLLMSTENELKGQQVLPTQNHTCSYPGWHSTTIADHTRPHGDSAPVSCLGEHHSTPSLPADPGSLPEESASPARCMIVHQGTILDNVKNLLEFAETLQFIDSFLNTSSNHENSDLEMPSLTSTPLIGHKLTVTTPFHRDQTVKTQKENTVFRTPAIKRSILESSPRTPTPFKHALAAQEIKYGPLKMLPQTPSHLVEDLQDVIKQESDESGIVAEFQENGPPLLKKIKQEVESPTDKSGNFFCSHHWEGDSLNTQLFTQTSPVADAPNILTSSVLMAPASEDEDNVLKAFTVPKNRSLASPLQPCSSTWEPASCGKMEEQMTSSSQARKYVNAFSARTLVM
Chain of Oxysterols receptor LXR-alpha (Homo sapiens) (Q13133 whole entry, looked up, the tested form may be a part): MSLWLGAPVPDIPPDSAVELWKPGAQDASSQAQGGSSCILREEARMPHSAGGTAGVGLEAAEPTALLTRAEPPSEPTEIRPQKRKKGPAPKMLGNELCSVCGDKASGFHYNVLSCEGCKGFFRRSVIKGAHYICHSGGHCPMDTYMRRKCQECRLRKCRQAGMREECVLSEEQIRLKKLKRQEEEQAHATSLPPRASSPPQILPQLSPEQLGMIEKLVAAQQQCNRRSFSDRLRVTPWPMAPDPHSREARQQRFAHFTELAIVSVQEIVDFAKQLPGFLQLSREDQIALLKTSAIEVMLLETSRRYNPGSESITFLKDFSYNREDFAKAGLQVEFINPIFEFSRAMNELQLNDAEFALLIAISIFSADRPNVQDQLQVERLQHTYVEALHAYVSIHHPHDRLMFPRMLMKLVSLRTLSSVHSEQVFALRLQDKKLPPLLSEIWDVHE
Chain of Hepatocyte nuclear factor 4-alpha (Homo sapiens) (P41235 whole entry, looked up, the tested form may be a part): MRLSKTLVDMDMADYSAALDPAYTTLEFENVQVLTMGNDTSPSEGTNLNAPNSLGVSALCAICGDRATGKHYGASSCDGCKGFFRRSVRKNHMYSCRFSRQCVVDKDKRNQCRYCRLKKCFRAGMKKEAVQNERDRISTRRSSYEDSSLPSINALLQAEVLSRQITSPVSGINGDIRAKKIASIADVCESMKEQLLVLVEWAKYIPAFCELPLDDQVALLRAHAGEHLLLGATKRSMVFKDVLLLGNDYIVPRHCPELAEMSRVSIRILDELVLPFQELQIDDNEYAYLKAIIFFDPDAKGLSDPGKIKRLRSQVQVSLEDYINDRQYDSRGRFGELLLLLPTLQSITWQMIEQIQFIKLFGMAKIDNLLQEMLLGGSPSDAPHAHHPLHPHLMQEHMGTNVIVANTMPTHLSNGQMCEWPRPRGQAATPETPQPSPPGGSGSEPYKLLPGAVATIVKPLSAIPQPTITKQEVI
Chain of Nuclear respiratory factor 1 (Homo sapiens) (Q16656 whole entry, looked up): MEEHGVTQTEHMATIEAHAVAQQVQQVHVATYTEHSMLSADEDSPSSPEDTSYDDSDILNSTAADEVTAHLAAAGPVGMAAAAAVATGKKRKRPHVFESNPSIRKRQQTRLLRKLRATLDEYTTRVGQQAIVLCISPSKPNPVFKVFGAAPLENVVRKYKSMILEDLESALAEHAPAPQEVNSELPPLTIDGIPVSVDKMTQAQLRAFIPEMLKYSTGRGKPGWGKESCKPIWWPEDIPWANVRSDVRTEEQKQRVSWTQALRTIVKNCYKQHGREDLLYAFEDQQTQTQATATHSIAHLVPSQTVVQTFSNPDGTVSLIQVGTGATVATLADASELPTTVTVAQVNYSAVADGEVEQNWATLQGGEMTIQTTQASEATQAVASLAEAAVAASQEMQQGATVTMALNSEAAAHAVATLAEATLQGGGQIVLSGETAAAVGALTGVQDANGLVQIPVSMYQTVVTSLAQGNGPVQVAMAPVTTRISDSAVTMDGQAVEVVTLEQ

For `CCC(C)(NC(=O)c1cc(Cl)c(C)c(Cl)c1)C(=O)CCl` (configuration not stated), the result in experiment [1], in experiment [2], in experiment [3], in experiment [4], in experiment [5] and in experiment [6] was inactive. The compound was classed as inactive in [7], in experiment [8], in experiment [9], in [10], in experiment [11] and in experiment [12]. Further, the outcome in [14] and in [15] was inactive. In addition, the AC50 (in general, the concentration giving half of the maximal activity seen) in experiment [13] is 1.64 µM (active); in [16], 5.41 µM (active); in [17], 14.4 µM (active); in experiment [18] it was 9.51 µM (active).
Take `Oc1ccc(Cl)cc1Cc1ccccc1`: the result in [19], in [2], in [4], in [5], in experiment [6] and in [7] was inactive. Further, the compound was classed as inactive in experiment [8], in [9], in [10], in experiment [11], in [14] and in experiment [15]. Besides, the AC50 in experiment [2] was 33.6 µM (active); in [9] it was 14.7 µM (active); in experiment [10], 15.2 µM (active); in experiment [14], 6.94 µM (active) and 8.1 µM (active) and 14.8 µM (active); in experiment [16], 32.4 µM (active) [middle of 7 runs]; in experiment [17], 29.2 µM (active) [middle of 7 runs]. Moreover, the concentration at half-maximal activity (AC50) in experiment [18] was 34.9 µM (active) [middle of 7 runs].
`O=C(O)COc1ccc(Cl)cc1Cl`: the compound was classed as inactive in experiment [19], in experiment [2], in experiment [6], in experiment [7], in experiment [8] and in experiment [9]. The compound was classed as inactive in experiment [10], in [11], in experiment [13], in experiment [14], in [15] and in experiment [16]. The outcome in [17] and in [18] was inactive.
On to `CCOCN(C(=O)CCl)c1c(C)cccc1CC`, for which the call in experiment [19], in experiment [1], in [5], in experiment [8], in experiment [9] and in [10] was inactive. Besides, the compound was called inactive in experiment [11], in experiment [14], in [15], in experiment [16] and in [17]. Moreover, the AC50 in [18] was 14.3 µM (active).
For `CC1(C)C(C=C(Cl)Cl)C1C(=O)OC(C#N)c1ccc(F)c(Oc2ccccc2)c1` (configuration not stated), the outcome in experiment [19], in experiment [1], in experiment [2], in experiment [5], in [7] and in experiment [8] was inactive. Further, the outcome in experiment [9], in [10], in experiment [11], in experiment [20], in experiment [15] and in [16] was inactive. The outcome in experiment [17] and in experiment [18] was inactive. Further, in experiment [14], the AC50 was 2.22 µM (active).
As for `OCCOc1ccccc1`, the call in experiment [1], in experiment [2], in experiment [4], in [5], in [8] and in experiment [9] was inactive. In addition, the result in experiment [10], in experiment [11], in experiment [13], in [14], in experiment [15] and in [16] was inactive. The result in [17] and in experiment [18] was inactive.
